Shown are actives, neighbours in structure and some others; about 3.4% of the full set was active somewhere.
MITF primary – MITF inhibitors, primary screen, biochemical, AlphaScreen, human | hit rate 0.91% among 650,000 | AlphaScreen MITF homodimerization, bead proximity signal | Microphthalmia-associated transcription factor (Homo sapiens), O75030 | inhibition, % at 2.6 µM; in the data active = inhibition above about 50%;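 also: 0% = vehicle wells with protein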
GPR151 activ – activators of human GPR151, primary screen, cell-based, PathHunter beta-arrestin, luminescence | AID 1508602, 2020 | activation, % at 11.2 µM | PathHunter beta-arrestin GPR151 cells | G-protein coupled receptor 151 (Homo sapiens), Q8TDV0 | hit rate 1% among 650,000; in the data active = activation above about 4.9%;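 also: 0% = median of compound wells and 100% = cells with positive control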
FBW7 activator – FBW7 E3 ligase activators, primary screen, biochemical, AlphaScreen, human; AlphaScreen FBW7–phospho-cyclin E peptide binding, activator screen; AID 1259310, 2017; F-box/WD repeat-containing protein 7 (Homo sapiens), Q969H0; normalized activity (activation), % at 26.1 µM; hit rate 0.13% among 650,000; in the data active = normalized activity above about 1.9%;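 also: purified mutant Fbw7 with reduced substrate affinity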
Target sequence (Q969H0 whole entry, looked up): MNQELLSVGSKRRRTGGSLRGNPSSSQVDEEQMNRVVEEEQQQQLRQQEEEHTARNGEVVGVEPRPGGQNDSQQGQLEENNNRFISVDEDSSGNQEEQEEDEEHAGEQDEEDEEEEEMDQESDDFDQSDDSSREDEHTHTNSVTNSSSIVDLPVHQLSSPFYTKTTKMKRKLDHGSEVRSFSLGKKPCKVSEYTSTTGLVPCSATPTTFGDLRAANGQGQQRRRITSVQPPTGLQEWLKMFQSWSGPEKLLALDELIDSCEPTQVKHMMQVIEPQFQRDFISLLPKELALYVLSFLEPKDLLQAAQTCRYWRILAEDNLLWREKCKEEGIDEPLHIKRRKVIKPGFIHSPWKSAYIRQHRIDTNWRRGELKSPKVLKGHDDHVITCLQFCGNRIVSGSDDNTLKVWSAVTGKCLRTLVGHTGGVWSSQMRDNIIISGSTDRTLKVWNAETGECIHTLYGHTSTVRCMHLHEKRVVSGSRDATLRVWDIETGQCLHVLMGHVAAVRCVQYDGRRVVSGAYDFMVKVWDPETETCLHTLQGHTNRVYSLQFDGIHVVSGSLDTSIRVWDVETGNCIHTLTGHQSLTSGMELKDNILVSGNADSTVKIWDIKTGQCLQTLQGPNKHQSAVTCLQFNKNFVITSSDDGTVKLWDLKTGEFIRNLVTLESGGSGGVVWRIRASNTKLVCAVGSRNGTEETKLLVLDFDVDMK
TEAD-YAP inh – TEAD-YAP interaction inhibition, primary screen, TEAD-YAP interaction inhibitor project, luminescence, HEK-TIYL cells; TEAD-Gal4/YAP UAS-luciferase luminescence; inhibition, % at 9.12 µM; hit rate 1.4% among 640,000; AID 1259422, 2018; in the data active = inhibition above about 32%;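 also: 0% = median of test compound wells and 100% = reference inhibitor wells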
MITF confirm – MITF inhibitors, retest of hits, confirmation, biochemical, AlphaScreen, triplicate | AlphaScreen MITF homodimerization, biotin/His-MITF beads | shares compounds with MITF primary | hit rate 16% among 4,700 | inhibition, % at 2.6 µM;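 active = inhibition above a cutoff derived from the DMSO control wells, cut at about 28% in these data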;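 also: 0% = MITF dimer wells with DMSO only; inhibitors lower the bead chemiluminescence by keeping MITF from dimerizing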
AS interf DR – AlphaScreen optical interference compounds, dose response, counter-screen, biochemical, HTS. shares compounds with MITF primary. IC50, µM. hit rate 6% among 480. AID 1259373, 2018. AlphaScreen optical interference counterscreen, cell-free; call rule not given here
AlphaScreen intf2 – AlphaScreen optical interference compounds, counter-screen for MITF inhibitor project, biochemical, triplicate; shares compounds with MITF primary; LysRS AlphaScreen counterscreen, signal interference; inhibition, % at 2.6 µM; hit rate 7.6% among 4,700;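 active = inhibition above a cutoff derived from the DMSO control wells, cut at about 30% in these data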
Starred values were filed as active, the others as inactive; ! = not confirmed by another sample.

What do the screens show for `CCCNC(=O)c1cc2nc(-c3ccco3)cc(C(F)(F)F)n2n1`?
MITF primary: 10.1; GPR151 activ: -0.7; FBW7 activator: 0.4; TEAD-YAP inh: 9.6

What do the screens show for `COc1cc(CN2CCN(C3CCN(Cc4ccccc4)CC3)CC2)cc(OC)c1O`?
MITF primary: 62.9*; GPR151 activ: -1.3; FBW7 activator: 0.2; TEAD-YAP inh: 3.2; MITF confirm: -6.0; AlphaScreen intf2: 6.8

What do the screens show for `Cc1ccc2c(c1)cc(CN(Cc1ccc3c(c1)OCO3)C(=O)C(F)(F)F)c1nnnn12`?
MITF primary: 3.3; GPR151 activ: 0.0; FBW7 activator: 0.5; TEAD-YAP inh: 11.4

What do the screens show for `COCCCNCCCOc1ccc(C)cc1[N+](=O)[O-]`?
MITF primary: 64.4*; GPR151 activ: -0.4; FBW7 activator: 0.5; TEAD-YAP inh: -4.1; MITF confirm: 1.2; AlphaScreen intf2: -4.6

Results for COc1ccc(C2=NN(C(=O)c3cccs3)C(c3ccccc3F)C2)cc1OC (stereo not drawn) ?
MITF primary: -3.5; GPR151 activ: 0.0; FBW7 activator: 0.0; TEAD-YAP inh: -2.5

Results for COc1cc(OC)c(OC)cc1CN1CCN(Cc2cccc(C)c2)CC1 ?
MITF primary: 83.1*; GPR151 activ: 0.5; FBW7 activator: 0.2; TEAD-YAP inh: 0.0; MITF confirm: -1.6; AlphaScreen intf2: 15.8

What do the screens show for `CC1=C(C(=O)Nc2ccc(Br)cn2)C(c2ccc(N(C)C)cc2)C2=C(CCCC2=O)N1` (stereo not drawn)?
MITF primary: 11.1; GPR151 activ: 0.1; FBW7 activator: 0.1; TEAD-YAP inh: 3.3

What do the screens show for `O=C(CNCc1ccccc1F)N1CCN(C(=O)CNCc2ccccc2F)CC1`?
MITF primary: 60.7*; GPR151 activ: -0.4; FBW7 activator: 0.0; TEAD-YAP inh: 6.5; MITF confirm: 2.2; AlphaScreen intf2: 17.6

What do the screens show for `O=C(CN1CCN(Cc2nc(-c3ccco3)cs2)CC1)NCCc1ccccc1`?
MITF primary: 75.7*; GPR151 activ: -1.1; FBW7 activator: -0.1; TEAD-YAP inh: 3.1; MITF confirm: 13.7; AlphaScreen intf2: 12.3

What do the screens show for `COc1ccccc1N1CCN(CCCOc2ccc(F)cc2)CC1`?
MITF primary: 59.9*; GPR151 activ: 1.2; FBW7 activator: 0.2; TEAD-YAP inh: 9.2; MITF confirm: 7.4; AlphaScreen intf2: 11.7

Results for C=CCNCCOCCOc1ccc(Cl)cc1C(C)(C)C ?
MITF primary: 69.2*; GPR151 activ: 0.3; FBW7 activator: -0.1; TEAD-YAP inh: -1.9; MITF confirm: 2.2; AlphaScreen intf2: 6.3

How did CC(C(=O)NC(C)C12CC3CC(CC(C3)C1)C2)n1sc2ccccc2c1=O (stereo not drawn) do in these assays?
MITF primary: 4.5; GPR151 activ: 0.7; FBW7 activator: -0.2; TEAD-YAP inh: -3.7

Results for COc1ccc(C(=O)Cc2ccc(OC)c(OC)c2)c(OC)c1 ?
MITF primary: -4.8; GPR151 activ: 3.6; FBW7 activator: 0.2; TEAD-YAP inh: -2.1

How did CCOC(=O)c1[nH]c(C)c(C(=O)Nc2ccccc2F)c1C do in these assays?
MITF primary: 13.0; GPR151 activ: -1.5; FBW7 activator: 0.6; TEAD-YAP inh: 29.6

How did CC1=C(NCCc2ccccc2)CCC1=O do in these assays?
MITF primary: 60.7*; GPR151 activ: 0.7; FBW7 activator: 0.8; TEAD-YAP inh: 6.0; MITF confirm: 14.4; AlphaScreen intf2: 8.8

How did COc1cccc(/C=C2\SC(N3CCCC3)=NC2=O)c1OC do in these assays?
MITF primary: 5.8; GPR151 activ: 0.3; FBW7 activator: 0.0; TEAD-YAP inh: 8.3

What do the screens show for `CN(C)S(=O)(=O)N1CCC(Oc2ccc(C(=O)NC3CCCCC3)cc2)CC1`?
MITF primary: -0.8; GPR151 activ: -0.7; FBW7 activator: 0.0; TEAD-YAP inh: -14.3

How did CN(C)CCS(=O)c1cc(-c2cn[nH]c2)ccc1NC(=O)[C@H]1Cc2cc(F)ccc2CN1 (stereo partly drawn) do in these assays?
MITF primary: 56.5*!; GPR151 activ: -0.1; FBW7 activator: 0.2; TEAD-YAP inh: 0.7; MITF confirm: 71.5*; AS interf DR: >6.48; AlphaScreen intf2: 4.3

How did Cc1cc(Br)ccc1OCCn1cncn1 do in these assays?
MITF primary: 68.1*; GPR151 activ: 1.6; FBW7 activator: 0.0; TEAD-YAP inh: 3.0; MITF confirm: 9.4; AlphaScreen intf2: 11.9

What do the screens show for `CC(C)(C)C(=O)NC(=S)N1CCOCC1`?
MITF primary: -7.9; GPR151 activ: 0.8; FBW7 activator: 0.0; TEAD-YAP inh: -2.9

How did COc1ccc(CCNC(=O)CN2CCN(Cc3nc(-c4ccco4)cs3)CC2)cc1OC do in these assays?
MITF primary: 69.7*; GPR151 activ: -0.4; FBW7 activator: -0.7; TEAD-YAP inh: 8.3; MITF confirm: 28.1*; AS interf DR: >6.48; AlphaScreen intf2: 11.9

How did CC(=O)Nc1ccc2c(c1)sc(=NC(=O)c1ccc([N+](=O)[O-])o1)n2C do in these assays?
MITF primary: 0.9; GPR151 activ: -0.3; FBW7 activator: -0.1; TEAD-YAP inh: 4.5

What do the screens show for `Cc1cc(C(C)(C)C)ccc1OCCOCCN1CCOCC1`?
MITF primary: 73.0*; GPR151 activ: 0.9; FBW7 activator: 0.0; TEAD-YAP inh: 3.2; MITF confirm: -11.9; AlphaScreen intf2: 10.9

What do the screens show for `COc1ccccc1OCCNC(=O)Cn1cnc2c([nH]c3ccccc32)c1=O`?
MITF primary: -8.4; GPR151 activ: -1.2; FBW7 activator: -0.3; TEAD-YAP inh: 6.0

Results for COc1cc(-c2ccnc(N)n2)ccc1NC(=O)[C@H]1COc2ccccc2O1 ?
MITF primary: 65.6*; GPR151 activ: 1.1; FBW7 activator: 2.5*; TEAD-YAP inh: 7.1; MITF confirm: 51.6*; AS interf DR: >6.48; AlphaScreen intf2: -3.1

How did CN1CCN(CC(=O)Nc2c(C(=O)C3CC3)oc3ccccc23)CC1 do in these assays?
MITF primary: -1.4; GPR151 activ: 0.6; FBW7 activator: 0.0; TEAD-YAP inh: -9.8

How did O=C(COC(=O)c1ccc2c(c1[N+](=O)[O-])C(=O)c1ccccc1C2=O)NC1CC1 do in these assays?
MITF primary: 18.4; GPR151 activ: -5.3; FBW7 activator: 0.4; TEAD-YAP inh: 11.0

Results for CCOc1cccc2nc(NC(=O)c3ccc(Oc4ccccc4)cc3)sc12 ?
MITF primary: -5.2; GPR151 activ: -0.1; FBW7 activator: -0.1; TEAD-YAP inh: -8.0

How did O=C(NCc1ccc2c(c1)OCO2)C1(S(=O)(=O)c2ccc(Cl)cc2)CC1 do in these assays?
MITF primary: 87.8*; GPR151 activ: 0.8; FBW7 activator: -0.1; TEAD-YAP inh: 9.8; MITF confirm: -2.2; AlphaScreen intf2: -3.5
